Experimental data as given in PubChem BioAssay AID1986 (Sanford-Burnham Center for Chemical Genomics, 2009).
Where “and” joins values, the source holds several entries; their conditions need not be identical. Identical values can stand only once. Among all 290,000 compounds or so, about 890 (0.31%) were called active. Rule as the data show it: active = inhibition mostly above about 52% (no sharp cut-off); inactive = mostly below about 76%. The list comes from a sample in which actives are over-represented; it also holds similar structures and randomly drawn compounds. A structure can be active in one record and inactive in another.

Test: cell-free HIV fusion peptide-binding blockers – biochemical, uHTS, fluorescence dequenching, primary screen (AID 1986)
Conditions: 30 min, stronger effect = higher value
[1] = measured here: repeat confirmation average inhibition, at 18.6 µM

Compound | inhibition (at 20 µM) | inhibition [1] [%]
Cc1cc(C)c(C(=O)Nc2ccc(S(=O)(=O)Nc3onc(C)c3C)cc2)c(C)c1 | 0.9% (inactive) | –
Cc1cc(C)c2nc(N3CCC(C(=O)NCCCN4CCCC4=O)CC3)sc2c1 | -0.6% (inactive) | –
CC(C)CSC1=NSC2=NC(=O)/C(=C\c3ccccc3)C(=N)N12 | 46.5% (inactive) | –
COc1ccc(OC)c(CN2CCN(S(=O)(=O)c3ccc(NC(C)=O)cc3)CC2)c1 | -1.6% (inactive) | –
CCN1CCN(Cc2c(O)ccc3c2O/C(=C\c2ccc(C)cc2)C3=O)CC1 | 40.1% (inactive) | –
Cc1c(NC(=O)c2c(F)cccc2F)c(=O)n(-c2ccccc2)n1C | 0.4% (inactive) | –
NC(=S)N/N=C/c1ccccc1O | -1.4% (inactive) | –
COc1cc(/C=C2\SC(=Nc3ccc(F)cc3)N(c3ccc(F)cc3)C2=O)ccc1OCC(=O)O | 35.3% (inactive) | –
COc1ccc2cc(CCNS(=O)(=O)c3c(C)cc(C)cc3C)c(=O)[nH]c2c1 | -1.1% (inactive) | –
O=C1NC(=O)/C(=C/c2ccccc2OCc2ccccc2)S1 | 31.6% (inactive) | –
COc1ccccc1C(=O)Nc1ccccn1 | 0.9% (inactive) | –
Cc1ccc(/C=C2/NC(=O)N(Cc3ccccc3F)C2=O)s1 | 64% (active) | 72.6
COc1c(/C=C2\SC(=Nc3ccccc3Cl)NC2=O)cccc1[N+](=O)[O-] | 20% (inactive) | –
COc1cc(/C=C2/C(=O)NN(c3ccc(F)cc3)C2=O)cc(Cl)c1O | 39.2% (inactive) | –
COC(=O)/C(N=Nc1c(C)n(C)n(-c2ccccc2)c1=O)=C(\C)O | 2.8% (inactive) | –
CCCCC1=CC2=CC(=O)C(C)(OC(=O)CCc3ccccc3)C(=O)C2=CO1 (stereo not given) | 41.7% (inactive) | –
CC(=O)Nc1sc(N/N=C\c2ccc(O)cc2)nc1-c1cccs1 | -0.1% (inactive) | –
O=C(O)c1cc(-c2ccco2)nc2cc3ccccc3cc12 | 35.7% (inactive) | –
COc1ccc(/C=C/c2cccc[n+]2C)c(O)c1 | 2.7% (inactive) | –
O=c1[nH]c(C2CCN(S(=O)(=O)c3ccc(S(=O)(=O)NC4CC4)cc3)CC2)nc2c1nnn2Cc1ccccc1 | -0.4% (inactive) | –
O=C1NN(c2ccccc2)C(=O)/C1=C/c1ccc(Sc2cccc3ccccc23)o1 | 71.8% (active) | –
C=Cc1ccc(C(=O)NC2CCCN(Cc3ccccc3F)C2)cc1 (stereo not given) | 1.1% (inactive) | –
CN(C)c1cccc2c(/C=N/O)ccc(N(C)C)c12 | -1.6% (inactive) | –
N#C/C(=N\Nc1ccc(S(=O)(=O)N2CCCCCC2)cc1)C(N)=S | 9.5% (inactive) | –

Compound | inhibition (at 20 µM) | inhibition [1] [%]
CCOc1cc2c(cc1C=O)OC(C)C2 (stereo not given) | 0.9% (inactive) | –
CCOC(=O)Cn1c2ccc(OC)cc2c2nc3ccccc3nc21 | 3% (inactive) | –
CC(C)Nc1cc(N2CCCC2)ccc1[N+](=O)[O-] | -0.2% (inactive) | –
CCN(CC)CCCNC(=O)CNC(=S)N(CCCN1CCOCC1)Cc1cccs1 | -0.5% (inactive) | –
O=C(/C=C/Nc1cccc(F)c1)c1ccco1 | 1.5% (inactive) | –
CCc1nnc(NS(=O)(=O)c2ccc(NC(=S)NC(=O)/C=C/c3ccccc3)cc2)s1 | 60.8% (active) | –
N#C/C(=C\c1ccc(N2CCOCC2)o1)C(=O)NCC1CCCO1 (stereo not given) | 118% (active) | 68
CCN(CC)CC(O)CCCCCCCCC(=O)OC (stereo not given) | -0.6% (inactive) | –
Cc1ccc(C)c(NC(=O)c2ccccc2NS(=O)(=O)c2cc([N+](=O)[O-])ccc2C)c1 | 47.1% (inactive) | –
CCN(CC)c1ccc2c(c1)oc(=O)c1c(Cl)cc(=O)oc12 | 106% (active) | 164
Cc1cc(/C=C2\SC(=S)N(Cc3ccco3)C2=O)c(C)n1-c1cccnc1 | 53.6% (active) | 94.4
COc1ccccc1NC(=O)/C(C#N)=C/C=C/c1ccco1 | 24.1% (inactive) | –
O=C(/C=C/c1ccco1)Nc1ccccc1C(=O)O | 58.3% (inactive) | 24.2
CCc1nnc(NS(=O)(=O)c2ccc(NC(=S)NC(=O)/C=C/c3ccc([N+](=O)[O-])cc3)cc2)s1 | 25.6% (inactive) | –
O=C(O)CCCCCN1C(=O)/C(=C/c2ccncc2)SC1=S | 9.2% (inactive) | –
O=C(Cn1c(=O)oc2cc(S(=O)(=O)N3CCCC3)ccc21)N1CCN(C2CCCCC2)CC1 | 0% (inactive) | –
COc1cc(OC)c(-c2c3cc(O)c(=O)cc-3oc3cc(O)c(O)cc23)cc1OC | 82.9% (active) | –
O=C(O)c1cc(-c2ccco2)nc2ccc(Br)cc12 | 51.2% (inactive) and 65% (active) | 11.6
N[C@@H](Cc1cc(I)c(Oc2ccc(O)c(I)c2)c(I)c1)C(=O)O | 30.3% (inactive) | –
O=C1/C(=C/c2ccco2)CCc2ccccc21 | 57.7% (active) | –
Cc1cc(/C=C(/C#N)c2nc3ccccc3[nH]2)c(C)n1-c1cc(C(=O)O)cc(C(=O)O)c1 | 63.6% (inactive) | 40.2
CC1=CC(=O)c2c(O)ccc(O)c2C1=O | 68.3% (active) | –
CCCCc1ccc(-c2csc(/C(C#N)=C\c3ccco3)n2)cc1 | 58.3% (active) | –
CC(C)(Oc1ccc(Cl)cc1)C(=O)Nc1ccncc1 | -1.9% (inactive) | –

Compound | inhibition (at 20 µM) | inhibition [1] [%]
COC(=O)c1ccc(N2NC(=O)/C(=C/c3cc(OC)c(O)c(OC)c3)C2=O)cc1 | 138% (inactive) | –
CCOC(=O)c1cc(-c2cccs2)nc2c1c(C)nn2-c1ccccn1 | -2.7% (inactive) | –
O=C(NCCCCc1ccccc1)c1cccc([N+](=O)[O-])c1 | 0.7% (inactive) | –
CC(C)CN1CCC(=O)N(CCN=[N+]=[N-])CC1 | -1.2% (inactive) | –
Cn1cc(/C=N/NC(=O)c2cc3cc(Br)ccc3o2)c2ccccc21 | 4.4% (inactive) | –
O=C(CC1SC(=O)N(Cc2ccccc2Cl)C1=O)Nc1nccs1 (stereo not given) | -0.8% (inactive) | –
O=C(Nc1ccc(N2CCOCC2)cc1)C1(S(=O)(=O)c2ccccc2)CC1 | -1.1% (inactive) | –
COC(=O)c1nn(-c2ccccc2)c(Sc2ccc(OC)cc2)c1/C=N/O | 2.7% (inactive) | –
Cc1ccc(C)n1-c1ccc(C(=O)O)cc1 | -0.4% (inactive) | –
CCCC1=C/C(=C/c2ccc(-c3ccccc3OC)o2)C(=O)O1 | 32% (inactive) | –
O=C1S/C(=C/c2ccccc2)C(=O)N1CC(O)Cn1c2ccccc2c2ccccc21 (stereo not given) | -0.1% (inactive) | –
C=CCNC(=S)NNc1nc(N2CCCC2)nc(N2CCCC2)n1 | -0.8% (inactive) | –
CN(C)c1cccc2c(C=C(C#N)C#N)ccc(N(C)C)c12 | 89.8% (active) | –
Cc1ccc(C2C(C#N)=C(N)SC(N)=C2C#N)cc1 | -0.7% (inactive) | –
N#Cc1c(NC(=O)CSc2nc(N)cc(=O)[nH]2)sc2c1CCCC2 | 0.4% (inactive) | –
O=C(O)c1cc(-c2ccco2)nc2ccccc12 | 0.1% (inactive) | –
CCN1C(=O)/C(=C/N2CCc3ccccc3C2)SC1=S | 0.4% (inactive) | –
CC[C@@H](C(=O)[C@@H](C)[C@@H](O)[C@H](C)CCc1ccc(C)c(O)c1C(=O)O)[C@H]1O[C@](CC)([C@H]2CC[C@](O)(CC)[C@H](C)O2)C[C@@H]1C | 56.3% (active) | –
C=C1CN(CC(=O)OC)S(=O)(=O)c2ccccc21 | 0.8% (inactive) | –
CC1=NN(c2ccc(C)cc2C)C(=O)C1C(c1ccccc1O)C1C(=O)N(c2ccc(C)cc2C)N=C1C (stereo not given) | 3.7% (inactive) | –
COc1ccccc1-c1c(C(F)(F)F)oc2cc(OCC(=O)Nc3ccccc3C(F)(F)F)ccc2c1=O | 3.1% (inactive) | –
CN1C(=O)S/C(=C/c2cccn2-c2cccc(C(=O)O)c2)C1=O | 1.9% (inactive) | –
Cc1ccc(S(=O)(=O)Nc2nc3ccccc3nc2Nc2cccc(S(=O)(=O)N3CCCC3)c2)cc1 | 72.4% (active) | –
Cc1ccc(Cn2c(/C=C/c3ccco3)nc3ccccc32)cc1 | 28.5% (inactive) | –

Compound | inhibition (at 20 µM) | inhibition [1] [%]
Cc1oc2cc3oc(=O)cc(C)c3cc2c1C | 1% (inactive) | –
CN(C)CCN(C(=O)/C=C/c1cccs1)c1nc2c(F)cc(F)cc2s1 | 56.7% (active) | –
CC(=O)Nc1cccc(CNCc2cccc(NC(C)=O)c2)c1 | -0.7% (inactive) | –
COCC(C)n1c(SCC(=O)c2cc(C)n(C)c2C)nc2ccccc2c1=O (stereo not given) | 0.2% (inactive) | –
CSCc1ccc(C(=O)NC2CC(C)(C)Cc3c2cnn3-c2ccc(F)cc2)o1 (stereo not given) | 1.2% (inactive) | –
CC(C)=C1C(=O)NN(c2cccc(Cl)c2)C1=O | 60% (inactive) | 0.7
CCc1ccc(-n2cccc2/C=C2/C(=N)N3C(=NC2=O)SN=C3S(C)(=O)=O)cc1 | 74.8% (active) | –
Cc1ccc(C(=O)NC(C(=O)Nc2cccc(S(N)(=O)=O)c2)C(C)C)cc1 (stereo not given) | -1.6% (inactive) | –
COc1ccc(O)c(/C=C2/SC(=S)N(Cc3ccccc3)C2=O)c1 | 68.8% (active) | 51
N#Cc1c(N)oc(-c2ccco2)c1-c1ccco1 | 2.6% (inactive) | –
COC(=O)N=Nc1c(O)n(Cc2ccccc2)c2ccccc12 | -1.9% (inactive) | –
COc1cc(/C=C2/C(=O)NN(c3cccc(C)c3)C2=O)cc([N+](=O)[O-])c1O | 30.3% (inactive) | –
Cc1ccc(/C=C2\SC(N3CCCCC3)=NC2=O)cc1 | -1.2% (inactive) | –
Clc1ccc(/C=N/NC2=Nc3cccc4cccc2c34)cc1 | 43.5% (inactive) | –
O=C(O)CCNc1cc(N2CCN(C(=O)c3ccco3)CC2)c2noc3c2c1C(=O)c1ccccc1-3 | 54.7% (active) | –
CCOC(=O)C1Cc2c([nH]c3ccccc23)CN1 (stereo not given) | -0.5% (inactive) | –
O=c1cc(O)c2sc(Nc3ccc(F)c(Cl)c3)nc2[nH]1 | 51.4% (active) | –
Cc1ccc(NC(=O)Cn2cnc3sc(C(=O)NCc4ccco4)c(C)c3c2=O)cc1Cl | -1.5% (inactive) | –
CCOC(=O)c1c(NC(=O)N/N=C/c2ccc(O)c(OC)c2)sc(C(C)=O)c1C | -2.2% (inactive) | –
Cc1ccc(-c2csc(NC(=O)c3ccco3)n2)cc1C | 2% (inactive) | –
CN(C)CCCN1C(=O)C2CCc3[nH]c4ccccc4c3C2C1=O (stereo not given) | -1% (inactive) | –
NC(=O)C1CCN(C(=O)CN2CCc3ccccc32)CC1 | -0.5% (inactive) | –
COc1cc(/C=C(\C#N)c2nc3ccccc3[nH]2)cc(Br)c1OCc1ccccc1 | 6.5% (inactive) | –
CCc1cccc(NC(=O)CCS(=O)(=O)c2cc3c(cc2C)NC(=O)CO3)c1 | 0.8% (inactive) | –
